± gives the standard deviation of the averaged measurements.
What was measured:
Details in all cases: concentration: 10 µM; 24 h
HCC1569 [1] = experiment: cell number relative to DMSO (% of DMSO); higher = more cells (less growth inhibition / toxicity)
Method in brief: (§1)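 Six fields per well were imaged at ×10 after the cells were fixed in 3.7% formaldehyde and stained with a rabbit anti-H1.0 antibody, an AlexaFluor 647 secondary and DAPI. The HCC1569 and TDF cells had been plated at 800 per well in 384-well plates (RPMI, 10% FBS) and treated in triplicate with compounds at 10 µM for 24 h at 37 °C. The values are the median of replicates of H1.0 nuclear intensity or cell number, as percent of the plate control. Smoothing for positional effects was applied to HCC1569 data.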

TDF [2] = experiment: as above
Method in brief: as §1

TDF [3] = experiment: H1.0 immunofluorescence intensity relative to DMSO (% of DMSO); higher = stronger H1.0 induction, active = 120 or more
Method in brief: as §1

HCC1569 [4] = experiment: H1.0 immunofluorescence intensity relative to DMSO (% of DMSO); higher = stronger H1.0 induction, active = 140 or more
Method in brief: as §1
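For H1.0 immunofluorescence intensity relative to DMSO in this document: TDF is a line of transformed human dermal fibroblasts of mesenchymal origin.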
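For cell number relative to DMSO in this document: TDF denotes transformed human dermal fibroblasts of mesenchymal origin.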

Compound	cell number (HCC1569 [1])	cell number (TDF [2])	H1.0 immunofluorescence intensity (TDF [3])	H1.0 immunofluorescence intensity (HCC1569 [4])
COCCCOc1ccnc(CS(=O)c2nc3ccccc3[n-]2)c1C.[Na+] (stereo not given)	101	90.9	103 (inactive)	106 (inactive)
Oc1ccccc1O [Pyrocatechol]	73.6	87.2	93.7 (inactive)	117 (inactive)
O=c1cc(-c2ccccc2)oc2cc(O)c(O)c(O)c12 [Baicalein]	98.9 ± 2.6	92.95 ± 0.67	93.3 (inactive)	99.6 (inactive)
CCCn1c(=O)c2c(ncn2C)n(CCC)c1=O [1,3-Dipropyl-7-methylxanthine]	99.5	101	93.1 (inactive)	94.8 (inactive)
CC(N)(Cc1ccc(O)cc1)C(=O)O [L-alpha-Methyl-p-tyrosine]	107	111	92.6 (inactive)	90.6 (inactive)
Cc1ccc(C(=O)c2ccc(CC(=O)O)n2C)cc1 [Tolmetin]	101	99	104 (inactive)	104 (inactive)
Cc1ccc(C)c(-c2cc(C(F)(F)F)nn2-c2ccc(S(N)(=O)=O)cc2)c1	101	96.8	97.5 (inactive)	101 (inactive)
CCN(c1nc(N)c(C(=O)N=C(N)N)nc1Cl)C(C)C [5-(N-Ethyl-N-isopropyl)amiloride]	103	95	97.2 (inactive)	91 (inactive)
Cc1cn[nH]c1.Cl [4-Methylpyrazole hydrochloride]	108	102	98.5 (inactive)	95.4 (inactive)
C#CCN1C(C)=C(C(=O)OC)C(c2cccc([N+](=O)[O-])c2)C(C(=O)OCC)=C1C (stereo not given)	97.2	107	89.2 (inactive)	103 (inactive)
